Rows were chosen to be rich in hits. Some 6.5% of all compounds tested hit in one or more screens of this group.
HT1080-NT tox: kills 2HG-producing HT-1080-NT fibrosarcoma cells. HT-1080-NT fibrosarcoma viability, CellTiter-Glo ATP luminescence, 48 h. Potency, µM (highest dose often 46.1 µM), inactives show top-dose activity, negative = less viability, most hits filed as cytotoxic. 1.6% of 360,000 active. AID 686970;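 also: NT is the 2HG producing partner of a matched IDH1 knockdown line; potency is read from the fitted curve at half-maximal effect; 0% = DMSO-treated cells and -100% = media-only wells without cells; nearly all actives have a fitted effect of over 55% in size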
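A 48-hour cytotoxicity screen used HT-1080-NT cells plated 2 hours before compound delivery. ATP-based CellTiter-Glo luminescence measured viability, normalized to DMSO and no-cell controls.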
HT1080 IDH1KD tx: kills HT-1080 cells with IDH1 knockdown; Potency, µM (titrated, usually from 46.1 µM), without a hit: at the highest dose activity, negative = toxicity, usual class: cytotoxic; 2% of 360,000 active; HT-1080 IDH1 knockdown viability, ATP luminescence, 48 h;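 also: potency is read from the fitted curve at half-maximal effect; 0% = DMSO wells and -100% = cell-free medium wells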
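Cytotoxicity counter-line: IDH1KD HT-1080, 48 h, CellTiter-Glo. Curves classed by r2, magnitude and activity.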
HepG2 tox: HepG2 cytotoxicity, counter-screen for TGF-b inhibitors; HepG2 CAGA-GFP viability, ATP luminescence, 18 h; 0.76% of 410,000 active; AID 588856; Potency, µM (doses to about 46.1 µM), for the others: at the highest dose activity change, negative = cytotoxicity, usual class: cytotoxic; also: potency is read from the fitted curve at half-maximal effect
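HepG2 CAGA-GFP cells (1000/well, DMEM with 1% FBS) received compound, then TGF-beta at 500 pg/mL final, and were incubated 18 hours at 37 degrees C. Viability was read by CellTiter-Glo luminescence. Media-only wells were set as complete cell-killing and DMSO as no toxicity.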
Giardia killer: kills Giardia lamblia. 0.15% of 340,000 active. activity change, % at 7.66 µM, hits read low. Giardia lamblia trophozoite viability; in the data active = activity change below about -80%; inconclusive = between about -30% and that limit;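 also: parasites exposed to compound for two days anaerobically before the ATP read; % is scaled to controls: 0 for no effect and ±100 for the full control effect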
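Killing of trophozoites was scored by loss of ATP luminescence after a 48 hrs anaerobic exposure to compounds at 37 deg C, using 100 cells per well.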
IL-1B inflam inh: blocks inflammasome-driven IL-1 beta release | activity change, % at 57.5 µM | THP-1 LPS/ATP IL-1B secretion, AlphaLISA, 16 h; active compounds read low | AID 743279 | 4.7% of 360,000 active; in the data active = activity change below about -50%; inconclusive = mostly about -30% to -49%; also: % is scaled to controls: 0 for no effect and ±100 for the full control effect
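THP-1 cells pretreated 1 hr with compounds (up to 57.5 uM final), then stimulated with LPS (250 ng/mL final) plus ATP (1.25 mM final); secreted IL-1B measured by AlphaLISA after 16 hr, decreased signal indicating inhibition.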
TGFb inhibitor: inhibitors of TGF-b signaling; HepG2 CAGA-GFP TGF-b/SMAD3 reporter, GFP fluorescence, 18 h; TGF-beta stimulated, 500 pg/mL final; Potency, µM (top dose mostly 46.1 µM), for the others: at the top dose activity, negative = inhibition, usual class: inhibitors; 1.2% of 410,000 active; also: potency is read from the fitted curve at half-maximal effect; % is scaled to controls: 0 for no effect and ±100 for the full control effect; nearly all actives have a fitted effect of over 65% in size
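HEPG2 CAGA-GFP reporter cells (1000/well, DMEM with 1% FBS) received compounds, then recombinant TGF-beta at 500 pg/mL final for 18 hours at 37 degrees C. Per-cell GFP summed per well was normalised to unstimulated and stimulated DMSO controls before curve fitting.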
Numbers without * were called inactive. Unless noted, calls follow the shape of the dose curve; as a rule, active = well fitted curve in the direction sought with a large enough effect; inconclusive = small, poorly fitted or top-dose-only effect, or another doubt; inactive = no such curve, though single readings can be large; an effect the other way counts as inactive or inconclusive.

What do the screens show for `Cc1nn(C)cc1CN1CCCC(C(=O)c2ccc(-c3ccccc3)cc2)C1` (stereo not given)?
HT1080-NT tox: inconclusive; HT1080 IDH1KD tx: inconclusive; HepG2 tox: -46.1%; Giardia killer: 28.1; IL-1B inflam inh: -90.6*; TGFb inhibitor: -7.7%

What do the screens show for `O=C(NNC(=O)c1cc(-c2ccccc2)nc2ccccc12)Nc1cccc(Cl)c1`?
HT1080-NT tox: 18.4µM*; HT1080 IDH1KD tx: inconclusive; HepG2 tox: -34.1%; Giardia killer: -27.6; IL-1B inflam inh: -11.3; TGFb inhibitor: inconclusive

Results for CCC(C)(C)NC(=O)c1ccc2c(c1)N(CC(=O)OC)C(=O)C(C)(C)O2 ?
HT1080-NT tox: -0.1%; HT1080 IDH1KD tx: 0.3%; HepG2 tox: -3.2%; Giardia killer: 5.1; IL-1B inflam inh: 14.9; TGFb inhibitor: inconclusive

How did CCOC(=O)c1c(S(=O)(=O)N(C)Cc2ccco2)c(C)n(C)c1C do in these assays?
HT1080-NT tox: -0.2%; HT1080 IDH1KD tx: 14.9%; HepG2 tox: -0.7%; Giardia killer: -8.7; IL-1B inflam inh: 27.8; TGFb inhibitor: 17.3%

How did Cc1cc2ccccc2cc1C(=O)c1ccccc1 do in these assays?
HT1080-NT tox: -17.7%; HT1080 IDH1KD tx: -14.7%; HepG2 tox: -8.1%; Giardia killer: -1.3; IL-1B inflam inh: 42.5; TGFb inhibitor: 16.4%

How did C/C(N=Nc1nc2ccccc2s1)=N\Nc1ccccc1O do in these assays?
HT1080-NT tox: 13µM*; HT1080 IDH1KD tx: 14.6µM*; HepG2 tox: -97.4%; Giardia killer: inconclusive; IL-1B inflam inh: 121.6; TGFb inhibitor: 11.2µM*

Results for COc1ccc(C(=O)NC2CC2)cc1OC1CCN(Cc2cnn(C)c2C)CC1 ?
HT1080-NT tox: -1.7%; HT1080 IDH1KD tx: 2.7%; HepG2 tox: 1.8%; Giardia killer: -21.1; IL-1B inflam inh: 1.1; TGFb inhibitor: -4.1%

What do the screens show for `COc1ccc(C(C(=O)Nc2ccc3c(c2)OCO3)N(C)C(=O)Cc2c[nH]c3ccccc23)cc1` (stereo not given)?
HT1080-NT tox: inconclusive; HT1080 IDH1KD tx: inconclusive; HepG2 tox: -32.2%; Giardia killer: 15.8; IL-1B inflam inh: -58.2*; TGFb inhibitor: inconclusive

Results for O=C1C(Cl)=C(NCCc2ccccc2)C(=O)N1CCc1ccccc1 ?
HT1080-NT tox: -0.7%; HT1080 IDH1KD tx: -0.4%; HepG2 tox: -15.9%; Giardia killer: -4.1; IL-1B inflam inh: -19.0; TGFb inhibitor: -10.0%

What do the screens show for `CC[C@H](C)C(=O)O[C@H]1CCC=C2C=C[C@H](C)[C@H](CC[C@@H]3C[C@@H](O)CC(=O)O3)[C@H]21`?
HT1080-NT tox: 4.11µM*; HT1080 IDH1KD tx: 7.31µM*; HepG2 tox: -41.4%; Giardia killer: 7.7; IL-1B inflam inh: 4.7; TGFb inhibitor: 108.1%

Results for COc1ccc(N(C(=O)c2snc(C(N)=O)c2N)C(C(=O)NCc2ccccc2)c2ccc(F)cc2)c(OC)c1 (stereo not given) ?
HT1080-NT tox: inconclusive; HT1080 IDH1KD tx: inconclusive; HepG2 tox: 0.8%; Giardia killer: -17.5; IL-1B inflam inh: inconclusive; TGFb inhibitor: -5.6%

What do the screens show for `Cc1c(C(=O)NCc2ccccc2Cl)sc2nc3n(c(=O)c12)CCCC3`?
HepG2 tox: -10.5%; TGFb inhibitor: -5.5%

What do the screens show for `N=C(N)CCCOc1ccccc1-c1ccccc1`?
HT1080-NT tox: -2.7%; HT1080 IDH1KD tx: -3.2%; HepG2 tox: -13.4%; Giardia killer: -20.1; IL-1B inflam inh: -24.0; TGFb inhibitor: -17.3%

Results for CCOc1ccc(/C=C/C(=O)c2ccccc2)cc1OC ?
HT1080-NT tox: -7.4%; HT1080 IDH1KD tx: -0.5%; HepG2 tox: -37.1%; Giardia killer: -4.1; IL-1B inflam inh: -102.6*; TGFb inhibitor: inconclusive
